This assay has as its system primary human hepatic stellate cells (donor 1). Kind of assay: scaled lipid accumulation score (0 = DMSO-like, 1 = nortriptyline-like); higher = stronger HSC inactivation (lipid re-accumulation), active = hit call of the paper. To be noted: 48 h.
The mark [1] stands for this setting: library stock concentration: 1 mM.
Setting [2] is: library stock concentration: 80 uM.
Setting [3] is: library stock concentration: 400 uM.
[4] abbreviates: library stock concentration: 2 mM.
Where [5] appears, read: library stock concentration: 10 mM.
Setting [6] is: library stock concentration: 3.33 mM.

Counter-ions that a name gives are not always drawn. Among all 5,800 compounds or so, about 620 (11%) showed activity. For the sample, actives were picked, then their nearest neighbours and some compounds at random. A number with no mark means an inactive call.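 The calls were made as follows: active = score above a cut-off or among the top three wells of a plate; in these data no inactive exceeds 0.85.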

For `NC(=O)OCC(O)COc1ccc(Cl)cc1` (stereo unspecified) [Chlorphensin carbamate], the “scaled lipid accumulation score” value was at most 0. For the compound `CCOc1c2c(c(OCC)c3ccccc13)C(=O)N(c1ccc(CC(=O)NS(=O)(=O)c3ccccc3)cc1)C2`, the “scaled lipid accumulation score” value under setting [1] was at most 0. For `CCCCC/C=C\C/C=C\C/C=C\C/C=C\CCCCNC(=O)c1ccc(O)cc1`, the “scaled lipid accumulation score” value under setting [1] was at most 0.

Turning to `CCCCC(C)CC(O)/C=C/C1C(O)CC(O)C1CCCCCCC(=O)O` (stereo not drawn) [17,20-dimethyl Prostaglandin F1.alpha.], the “scaled lipid accumulation score” value under setting [1] was at most 0. In the case of `Nc1cccc2c1CN(C1CCC(=O)NC1=O)C2=O` (stereo unspecified) [Lenalidomide], the “scaled lipid accumulation score” value is, setting by setting: under setting [2], 0.004; under setting [3], 0.005; under setting [4], at most -0.001; under setting [5], at most -0.001. With `Nc1cccc2c1CN(C1CCC(=O)NC1=O)C2=O` (stereo unspecified) [Lenalidomide (CC-5013)], the “scaled lipid accumulation score” value is, setting by setting: under setting [6], 0.003; under setting [5], at most 0. On to `Nc1nc2[nH]cnc2c(=S)[nH]1` [Thioguanine], for which the “scaled lipid accumulation score” value was at most 0 under setting [5] and at most 0 (library stock concentration: 12 mM).

As for `O=C(NCCCCCCNC(=O)ON=C1CCCCC1)ON=C1CCCCC1`, the “scaled lipid accumulation score” value reads like this: under setting [5], 0.062; (library stock concentration: 12.7 mM) 0.056. In the case of `CNC(=O)c1ccc(Nc2cc(Nc3ccccc3S(=O)(=O)C(C)C)c3cc[nH]c3n2)nc1`, the “scaled lipid accumulation score” value under setting [2] was 0.027, the “scaled lipid accumulation score” value under setting [3] was 0.02, the “scaled lipid accumulation score” value under setting [4] is 0.04 and the “scaled lipid accumulation score” value under setting [5] was at most 0. Take `Cc1coc2c1C(=O)C(=O)c1c-2ccc2c(C)cccc12` [Tanshinone I]: the “scaled lipid accumulation score” value by setting is: under setting [6], at most 0; under setting [5], at most 0. Regarding `CCCCC/C=C\C/C=C\C/C=C\C/C=C\CCCC(=O)O` [Arachidonic acid (20:4, n-6)], under setting [1], the “scaled lipid accumulation score” value was at most -0.021. `CCCCC/C=C\C/C=C\C/C=C\C/C=C\CCCC(=O)O` [Arachidonic Acid]: under setting [1], the “scaled lipid accumulation score” value is at most 0. Turning to `Cc1ccc(C(=O)Nc2cccc(C(F)(F)F)c2)cc1-c1ccc2nc(NCCN3CCOCC3)ncc2c1` [listing 1 of 2 here], the “scaled lipid accumulation score” value under setting [5] is 1.34 (active). `Cc1ccc(C(=O)Nc2cccc(C(F)(F)F)c2)cc1-c1ccc2nc(NCCN3CCOCC3)ncc2c1` [listing 2 of 2 here]: the “scaled lipid accumulation score” value under setting [3] was at most -0.005 and the “scaled lipid accumulation score” value under setting [4] was 0.748.

As to `COc1ccc(N(C(=O)Oc2cc(C(=O)Nc3cccc(C(F)(F)F)c3)ccc2C)c2ccnc(Nc3ccc(N4CCN(C)CC4)cc3)n2)c(OC)c1`, the “scaled lipid accumulation score” value by setting is: under setting [2], 0.07; under setting [3], 0.248; under setting [4], 0.495; under setting [5], 0.396.

Take `CCCCCC(=O)/C=C/C=O` [4-oxo-2-Nonenal]: under setting [1], the “scaled lipid accumulation score” value was at most 0.

Take `COc1ccc(-c2cc(=O)c3c(O)cc(O)cc3o2)cc1` [Acacetin]: the “scaled lipid accumulation score” value is at most 0. Under setting [5], the “scaled lipid accumulation score” value was at most -0.027. `Cc1cc(Nc2ncc(Cl)c(Nc3ccccc3S(=O)(=O)C(C)C)n2)c(OC(C)C)cc1C1CCNCC1` [Ceritinib]: the “scaled lipid accumulation score” value reads like this: under setting [2], 0.312; under setting [3], 0.357; under setting [4], 0.663; under setting [5], at most 0. For the compound `Cc1cc(Nc2ncc(Cl)c(Nc3ccccc3S(=O)(=O)C(C)C)n2)c(OC(C)C)cc1C1CCNCC1`, the “scaled lipid accumulation score” value under setting [6] was 0.582 and the “scaled lipid accumulation score” value under setting [5] is 0.131. As for `CN(C)S(=O)(=O)c1ccc2c(c1)/C(=C/c1cc3c([nH]1)CCCC3)C(=O)N2` [listing 1 of 3 here], the “scaled lipid accumulation score” value under setting [6] is 0.613. On to `COc1cc(OC)c(C=C2C(=O)Nc3ccccc32)c(OC)c1`, for which the “scaled lipid accumulation score” value reads like this: under setting [6], at most 0; under setting [5], at most 0.

Regarding `CN(C)S(=O)(=O)c1ccc2c(c1)/C(=C/c1cc3c([nH]1)CCCC3)C(=O)N2` [listing 2 of 3 here], under setting [5], the “scaled lipid accumulation score” value was 0.958 (active).

Take `O=C1Nc2ccc(Br)cc2/C1=C/c1cc2c([nH]1)CCCC2` [VEGF Receptor 2 Kinase Inhibitor II]: the “scaled lipid accumulation score” value under setting [6] is 0.454. `CN(C)S(=O)(=O)c1ccc2c(c1)/C(=C/c1cc3c([nH]1)CCCC3)C(=O)N2` [listing 3 of 3 here]: the “scaled lipid accumulation score” value under setting [1] was 0.413 (active).

In the case of `O=C1Nc2ccccc2/C1=C\c1c(Cl)[nH]c2ccccc12`, the “scaled lipid accumulation score” value is at most -0.001 under setting [2], at most -0.001 under setting [3], at most -0.001 under setting [4] and 0.116 under setting [5]. Regarding `CCCCC[C@H](O)CC[C@@H]1[C@@H](CCCCCCC(=O)O)[C@@H](O)C[C@H]1O` [13,14-dihydro Prostaglandin F1.alpha.], the “scaled lipid accumulation score” value under setting [1] was at most 0.

Turning to `NCc1c[nH]c(=S)n1C1CCc2c(F)cc(F)cc2C1` [(R)-Nepicastat HCl], the “scaled lipid accumulation score” value is, setting by setting: under setting [6], at most 0; under setting [5], 0.361.

As to `CC(=NNC(=S)N1CCC1)c1ccccn1`, the “scaled lipid accumulation score” value was 0.164 under setting [6] and 0.375 under setting [5]. With `CCCCC1(C2CCCC2)Cc2cc(OCC(=O)O)c(Cl)c(Cl)c2C1=O` (stereo in doubt) [R(+)-Butylindazone], the “scaled lipid accumulation score” value under setting [5] was 0.139. `CN(CC(=O)N(Cc1ccc(C2CCCCC2)cc1)c1ccc(C(=O)O)cc1)S(=O)(=O)c1c(F)c(F)c(F)c(F)c1F`: the “scaled lipid accumulation score” value was at most -0.009 under setting [6] and 0.483 under setting [5]. `CCCCC[C@H](O)/C=C/[C@@H]1[C@@H](C/C=C\CCCC(=O)N(C)C)[C@@H](O)C[C@H]1O` [Prostaglandin F2.alpha. dimethyl amide]: the “scaled lipid accumulation score” value under setting [1] is at most 0.

Regarding `CC(COc1ccccc1)N(CCCl)Cc1ccccc1` (stereo unspecified) [Phenoxybenzamine HCl], the “scaled lipid accumulation score” value by setting is: under setting [6], at most 0; (library stock concentration: 6.6 mM) 0.025; under setting [5], at most 0. Take `C=CC(=O)c1ccc2ccccc2c1`: the “scaled lipid accumulation score” value under setting [5] is 0.015. Still for that read-out and setting: with `CC(C)N(CCC(=O)c1ccc2ccccc2c1)Cc1ccccc1.Cl` [listing 1 of 2 here] the figure was 0.966 (active); with `CC(C)N(CCC(=O)c1ccc2ccccc2c1)Cc1ccccc1.Cl` [listing 2 of 2 here], 1.1 (active). `CC(COc1ccccc1)N(CCCl)Cc1ccccc1` (stereo unspecified) [Phenoxybenzamine]: the “scaled lipid accumulation score” value (library stock concentration: 16.5 mM) is at most -0.012. As to `CC(C)NCC(O)c1ccc2ccccc2c1` (stereo unspecified) [Pronethalol hydrochloride], the “scaled lipid accumulation score” value was 0.369. Besides, under setting [5], the “scaled lipid accumulation score” value was 0.221. Take `CC(C)NCC(O)c1ccc2ccccc2c1` (stereo unspecified) [Pronethalol HCl]: the “scaled lipid accumulation score” value (library stock concentration: 8.7 mM) was 0.224. Regarding `CC(C)NCC(O)c1ccc2ccccc2c1` (stereo unspecified) [Pronetalol hydrochloride], under setting [5], the “scaled lipid accumulation score” value is 0.107.

Turning to `CC(COc1ccccc1)N(CCCl)Cc1ccccc1` (stereo unspecified) [Dibenzyline], the “scaled lipid accumulation score” value under setting [5] is 0.174. Regarding `CC(COc1ccccc1)N(CCCl)Cc1ccccc1` (stereo unspecified) [Phenoxybenzamine hydrochloride], the “scaled lipid accumulation score” value was 0.065. For the same compound, the “scaled lipid accumulation score” value (library stock concentration: 5.9 mM) is at most 0.

Regarding `CC(C)N(CCC(=O)c1ccc2ccccc2c1)Cc1ccccc1`, the “scaled lipid accumulation score” value runs as follows: under setting [6], 0.613; under setting [5], 0.619.

`CCCCCCCCCCCCCCCCOC[C@H](COP(=O)([O-])OCCCCCC[N+](C)(C)C)OC(C)=O` [Hexanolamino PAF C-16]: under setting [1], the “scaled lipid accumulation score” value is at most 0.

Take `Cc1ccc(-n2[nH]c(C)c(N=Nc3cccc(-c4cccc(C(=O)O)c4)c3O)c2=O)cc1C` [Eltrombopag]: the “scaled lipid accumulation score” value is 0.081 under setting [6] and 0.077 under setting [5]. With `COc1cccc2cc(-c3nc([C@H]4CC[C@H](C(=O)O)CC4)n4ncnc(N)c34)[nH]c12`, the “scaled lipid accumulation score” value is, setting by setting: under setting [2], at most 0; under setting [3], 0.061; under setting [4], at most 0; under setting [6], 0.043; under setting [5], at most 0. Consider `C[C@H]1C[C@@H]2[C@H]([C@@H](O)C[C@@]3(C)[C@H]2CC[C@]3(O)C(=O)COC(=O)CCC(=O)O)[C@@]2(C)C=CC(=O)C=C12` [Methylprednisolone sodium succinate], for which, for the setting “library stock concentration: 4 mM”, the “scaled lipid accumulation score” value was 0.015. Regarding `N#CSc1cc(SC#N)c(N)nc1N`, the “scaled lipid accumulation score” value by setting is: under setting [6], 0.46; under setting [5], 0.53.

In the case of `NC(Cn1ccc(=O)c(O)c1)C(=O)O` (stereo unspecified) [Mimosine], the “scaled lipid accumulation score” value is at most 0. Besides, the “scaled lipid accumulation score” value under setting [5] is at most 0. As to `CCCCC[C@H](O)/C=C/[C@H]1CC[C@H](O)[C@@H]1CCCCCCC(=O)O` [11-deoxy Prostaglandin F1.alpha.], the “scaled lipid accumulation score” value under setting [1] was at most 0. As to `CCCCC(C)(C)[C@H](O)/C=C/[C@H]1CCC(=O)[C@@H]1C/C=C\CCCC(=O)O` [11-deoxy-16,16-dimethyl Prostaglandin E2], under setting [1], the “scaled lipid accumulation score” value is 0.098.

For `CN1CCN(CC/C=C2/c3ccccc3Sc3ccc(S(=O)(=O)N(C)C)cc32)CC1` [Thiothixene], the “scaled lipid accumulation score” value under setting [5] is 0.435. `CN1CCN(CCCN2c3ccccc3Sc3ccc(S(=O)(=O)N(C)C)cc32)CC1` [Thioproperazine dimesylate]: the “scaled lipid accumulation score” value is 0.733. For `CN1CCN(CC/C=C2/c3ccccc3Sc3ccc(S(=O)(=O)N(C)C)cc32)CC1`, the “scaled lipid accumulation score” value under setting [5] is 0.722.

On to `Cl.OCCN1CCN(CC/C=C2/c3ccccc3Sc3ccc(Cl)cc32)CC1` [Zuclopenthixol hydrochloride], for which the “scaled lipid accumulation score” value was 0.995 (active). For `CN1CCN(CC/C=C2\c3ccccc3Sc3ccc(S(=O)(=O)N(C)C)cc32)CC1` [Thiothixene], the “scaled lipid accumulation score” value (library stock concentration: 4.5 mM) is 0.856 (active). On to `Cl.Cl.OCCN1CCN(CC/C=C2/c3ccccc3Sc3ccc(C(F)(F)F)cc32)CC1` [cis-(Z)-Flupenthixol dihydrochloride], for which, under setting [5], the “scaled lipid accumulation score” value is 1.01 (active). Turning to `CCCCC[C@H](O)C/C=C1/C(=O)C=C[C@@H]1C/C=C\CCCC(=O)O` [D12-Prostaglandin J2], the “scaled lipid accumulation score” value under setting [1] is at most -0.021. Turning to `CC(=N)NCc1cccc(CN)c1` [1400W dihydrochloride], under setting [5], the “scaled lipid accumulation score” value was at most -0.006. Turning to `Cc1oc(S(=O)(=O)N2CCCCC2)cc1NC(=O)Nc1ccccc1`, the “scaled lipid accumulation score” value under setting [1] was at most 0. With `Cc1cc(/N=N/c2cc(S(=O)(=O)O)c(C)cc2C)c(N)cc1O` [Ischemin], the “scaled lipid accumulation score” value by setting is: under setting [2], at most 0; under setting [3], at most 0; under setting [4], at most 0; under setting [5], at most 0. Take `COC(=O)CC(NC(=O)C(C)NC(=O)C(NC(=O)OCc1ccccc1)C(C)C)C(=O)CF` (stereo unspecified): the “scaled lipid accumulation score” value runs as follows: under setting [6], at most 0; under setting [5], 0.101. `Cc1cc(C)c(S(=O)(=O)Nc2ccccc2C(F)(F)F)c(C)c1`: under setting [5], the “scaled lipid accumulation score” value was 0.002. For `CC/C=C\C/C=C\C/C=C\C/C=C\C/C=C\CCCC(=O)O` [Eicosapentaenoic acid (20:5 n-3)], the “scaled lipid accumulation score” value under setting [1] is 0.009. Still for that read-out and setting: with `CC/C=C\C/C=C\C/C=C\C/C=C\C/C=C\CCCC(=O)O` [Eicosapentaenoic Acid] the figure was 0.001.

The values are drawn from the supplement of paper PMC9135407.
